Reference: PubChem BioAssay AID1053143 (Broad Institute, 2014)
Screen size: about 3,400 compounds; about 120 (3.5%) were called active. These entries were drawn from the full list. Entries with a potency or affinity are not part of this list. Unmarked numbers belong to inactive results. How the calls were made is not given here.

Test: HepG2 cell cytotoxicity, dose response, cytotoxicity control, ATP luminescence, cherry-pick, activator set 2 (AID 1053143)
Settings: HepG2 viability, CellTiter-Glo ATP luminescence, 72 h; series mostly up to 26 µM; activity change, negative = cytotoxicity: at the top concentration

Row | SMILES | activity change, negative = cytotoxicity
1 | Cn1c2nc3ccccc3c-2nc2ccccc21 | -1.19%
2 | CCCCOC(=O)Nc1ccc(C(=O)OC)cc1 | -10.3%
3 | CC1CCc2nc3sc4c(c3c(N)c2C1)CCCC4 (stereo not given) | -18.5%
4 | O=C(Nc1nc(-c2nc3ccccc3s2)cs1)C1CC1 | -14.7%
5 | COc1ccc(-c2nc3ccccc3s2)cc1NC(C)=O | 6.95%
6 | Cc1nn2c(=O)cc(COC(=O)c3c(F)cccc3Cl)nc2s1 | 11.9%
7 | COc1ccc(/C=C/c2nnc(NC(C)=O)s2)cc1 | -7.78%
8 | Cc1csc(NC(=O)c2ccc(C)s2)n1 | -0.98%
9 | COc1cccc(C(=O)Nc2nc(C)cs2)c1 | -14.1%
10 | O=C(/C=C/c1cccs1)NCc1cccs1 | -4.94%
11 | O=C(Nc1ccc2c(c1)OCO2)c1ccccn1 | -28.9%
12 | O=C(O)c1ccc(-c2noc(-c3ccccc3Cl)n2)cc1 | -9.54%
13 | O=C(Nc1ccc(F)cc1)Nc1ccc2c(c1)CCC2 | 0.599%
14 | O=C(Nc1cccc(F)c1)Nc1ccc2c(c1)CCC2 | -10.1%
15 | COc1cc(/C=C/C(=O)OCC(=O)NCCc2ccccc2)cc(OC)c1OC | -6.38%
16 | COc1cc(/C=C/C(=O)N2C(=O)c3cccc(N)c3C2=O)cc(OC)c1OC | -13.5%
17 | Cc1cc(C(=O)COC(=O)c2ccc(O)cc2O)c(C)n1C(C)C | -5.63%
18 | c1ccc(-c2csc(N3CCOCC3)n2)cc1 | -5.01%
19 | Nc1nc(-c2ccc3c(c2)CCO3)cs1 | -9.81%
20 | COc1cc(/C=N/Nc2ccc(Cl)c(C(=O)O)c2)ccc1OC(=O)c1cccs1 | -11.9%
21 | O=c1oc2ccccc2c2c1ncn2CCN1CCOCC1 | 1.21%
22 | O=S(=O)(c1ccc(Cl)cc1)N1CCN(Cc2ccc(O)c3ncccc23)CC1 | -26.6%
23 | O=C(c1ccc(N2CCOCC2)cc1)c1cccs1 | 27.7%
24 | CCc1ccc(CNCCNC(=O)c2ccco2)cc1 | -19.8%
25 | O=c1c2ccccc2nnn1CSc1nnc2ccccn12 | -3.79%

Row | SMILES | activity change, negative = cytotoxicity
26 | CCC(C)(C)c1ccc2c(c1)C(=O)c1ccccc1C2=O | -13.3%
27 | COCCNC(=O)c1ccc2c3n(nc2c1)-c1ccc(C)cc1CO3 | -14.6%
28 | O=C(NCCO)c1ccc2c3n(nc2c1)-c1ccccc1CO3 | -34%
29 | O=C(O)c1ccc2c3n(nc2c1)-c1ccc(Cl)cc1CO3 | -30.5%
30 | O=C(c1ccc2c3n(nc2c1)-c1ccc(Cl)cc1CO3)N1CCOCC1 | -29.3%
31 | CCOC(=O)c1sc(=NC(=O)c2ccccc2Br)n(C)c1C | 22.1% [at 12 µM]
32 | COc1ccc(CCC(=O)Nc2nnc(C)s2)cc1 | -5.22%
33 | CC(=O)Nc1ccc(-c2cc(N)n(-c3ccccc3)n2)cc1 | -17.1%
34 | Cc1ccc(OC(=O)c2c(C)nn(-c3ccccc3)c2C)cc1 | 5.12%
35 | Cc1ccc2cc(/C=C/C(=O)c3ccco3)c(Cl)nc2c1 | -14.8%
36 | CCOC(=O)N1N=C(CC)CC1(O)C(F)(F)F (stereo not given) | 10.4%
37 | Cn1c(-c2ccc(F)c(F)c2)cc2onc(-c3ccccc3)c2c1=O | -9.83%
38 | COC(=O)c1ccc(-c2cc3onc(-c4ccccc4)c3c(=O)n2C)cc1 | 13%
39 | CC(C)C1COC(c2cccc3ccccc23)=N1 (stereo not given) | -1.51%
40 | CC(=O)c1ccc(NC(=O)c2ccn(C(=O)OCC(C)C)n2)cc1 | -22.6%
41 | CCOC(=O)c1csc(NC(=O)c2cccs2)n1 | -11.3%
42 | COc1ccc2cc(CCNC(=O)c3cccs3)c(=O)[nH]c2c1 | -6.15%
43 | Cc1csc(=NC(=O)c2ccccc2)n1C | -4.28%
44 | CC(C)C(=O)Nc1ccc(NC(=O)c2cc3ccccc3o2)cc1 | -10.1%
45 | COc1ccc2nc(NC3=NCCC3)sc2c1 | -13.8%
46 | CCOC(=O)c1cccc(NC(=O)c2ccc(F)cc2F)c1 | -13.7%
47 | CN1CCN(c2ccc(-c3ccnn3C(=O)Nc3ccccc3)cc2)CC1 | -18.8%
48 | CS(=O)(=O)N1CCN(c2ccc(NC(=O)c3ccc(Br)o3)cc2)CC1 | -4.07%
49 | Cc1ccccc1Nc1nn2c(=O)c3ccccc3nc2s1 | -18.2%
50 | COc1c(C(=O)NNC(=O)c2ccccc2)csc1Br | 3.9%

Row | SMILES | activity change, negative = cytotoxicity
51 | Oc1c(/C=N/c2ccccn2)sc2ccccc12 | -10.5%
52 | CC(/C=N/Nc1nc2ccccc2[nH]1)=C\c1ccccc1 | -7.42%
53 | Cc1ccc(/C=C/C(=O)c2nc3ccccc3[nH]2)cc1 | -0.116%
54 | CC(C)C(OC(=O)C1=Cc2ccccc2OC1)C(=O)NCC1CCCO1 (stereo not given) | -10.3%
55 | Nc1ccc(-c2nc3ccccc3s2)cn1 | -7.55%
56 | Cc1ccc2nc(-c3ccc(NS(=O)(=O)c4ccc(F)cc4)cc3)sc2c1 | -13.2%
57 | COc1ccc(OCc2cc(C(=O)N3CCOCC3)no2)c(Cl)c1 | -6.33%
58 | O=c1cccc2n1Cc1cc3ccccc3nc1-2 | -2.27% [at 12 µM]
59 | COc1ccc(C(=O)COC(=O)c2sccc2C)cc1OC | -0.285%
60 | O=C(Nc1ccc(NC(=O)C2CC2)cn1)c1ccccc1Cl | -12.3%
61 | O=C(Nc1ccc(C(=O)c2ccccc2)cc1)c1ccccc1 | -10%
62 | Nc1ccccc1N=Nc1ccccc1N | -6.69%
63 | CC(C)(C)OC(=O)N/N=C\C=C\c1ccc2c(c1)OCO2 | 2.12%
64 | CCc1ccc(NC(=O)C(=O)c2ccccc2NC(C)=O)cc1 | -1.17%
65 | O=C(Nc1ccc2c(c1)OCO2)N1CCCc2ccccc21 | 1.95%
66 | COc1ccc(NC(=O)N2CCCc3ccccc32)cc1 | -6.43%
67 | O=C(Nc1ccc(NC(=O)C2CCCCC2)nc1)c1cccs1 | 31.7%
68 | COc1ccc(NC(=O)/C(=C\c2ccc3c(c2)OCO3)NC(C)=O)cc1 | -15.9%
69 | COc1ccc2c(c1)CCC1C2=NN(/C(C)=C\C(C)=O)C1c1ccc(F)cc1 (stereo not given) | -1.99%
70 | c1ccc(-c2ccc3ccccc3n2)cc1 | -17.4%
71 | CCN(CC)c1cc(C)c(C#N)c2nc3ccccc3n12 | -21.3%
72 | O=C(c1cccs1)N1CCN=C1SCc1ccc(F)cc1 | 11.9% [at 12 µM]
73 | COc1ccc(-c2cn(Cc3ccc(C(=O)c4ccccc4)cc3)nn2)cc1 | -18%
74 | O=C(N/N=C/c1ccc(Br)cc1)c1ccc(Br)o1 | 12.5%
75 | CCc1ccc2cc3c(cc2n1)C(=O)c1ccccc1-3 | -15.3%

Row | SMILES | activity change, negative = cytotoxicity
76 | O=C(Nc1ccc(F)c(Cl)c1)c1ccccc1 | -28.6%
77 | COc1ccc(NC(=O)Nc2ccc(F)c(Cl)c2)cc1 | -6.84%
78 | COc1ccccc1NC(=O)CCC(=O)Nc1nnc(C2CCCCC2)s1 | -8.45%
79 | COc1cccc(C=Cc2nccc3ccccc23)c1OC | -24%
80 | O=C1c2ccccc2C(=O)C1c1ccnc2ccccc12 | 11.3%
81 | C=CCSc1nc2c(cnn2-c2ccccc2)c(=O)n1N | -8.22%
82 | Cc1ccc(OCC(=O)Nc2ccccc2[N+](=O)[O-])c(Br)c1 | 13.1%
83 | O=c1c2ccccc2oc2cc(NCCCN3CCOCC3)ccc12 | -6.64%
84 | O=c1c2ccccc2oc2cc(-c3ccc4cc[nH]c4c3)ccc12 | -6.73%
85 | Cc1ccccc1Nc1nc(N)nc(-c2oc3ccccc3c2C)n1 | -2.45%
86 | Cc1ccc(C)c(Nc2nc(N)c3ccccc3n2)c1 | -25.3%
87 | Cc1ccc(-c2nc(Nc3ccccc3)n[nH]2)cc1 | -0.325%
88 | Nc1ccccc1-c1nc2ccccc2s1 | -14.9%
89 | Nc1ccccc1-c1nc2ccccc2[nH]1 | -14.4%
90 | Nc1nc(CSc2ccccn2)nc(Nc2ccccc2)n1 | -20%
91 | COc1ccc(-c2c3c(nc4sc(C(=O)Nc5ccccc5)c(N)c24)CCC3)cc1 | 3.45%
92 | CN(CC(=O)Nc1cccc(F)c1)C(=O)CCNC(=O)c1ccco1 | 13.2%
93 | CCOC(=O)c1ccc(S(=O)(=O)NCCNCc2ccccc2)cc1 | 27.4% [at 12 µM]
94 | CCOC(=O)C1CCN(C(=O)c2cc3cc(C)ccc3[nH]2)CC1 | 7.79%
95 | COC(=O)c1ccc2[nH]c(C3(O)CCCCC3)c(C)c2c1 | -11.6%
96 | CC(C)c1ccc(N=C2N=C(N)c3ccccc32)cc1 | -8.99%
97 | Cc1ccc(-c2noc(CSc3ccccc3)n2)cc1 | -12.3%
98 | COc1ccc(NC(=O)c2ccc3c(c2)N(C)CCS3)cc1 | 0.622%
99 | CCOc1ccc(NC(=O)c2ccc3c(c2)N(C)CCS3)cc1 | 0.299%
100 | Cc1ccc(NC(=O)Nc2cnc3ccccc3c2)cc1 | -13.6%

Row | SMILES | activity change, negative = cytotoxicity
101 | c1ccc(-c2nc(-c3ccc(-c4ccon4)s3)no2)cc1 | 11.5%
102 | CCCC(=O)N=C1SC2CS(=O)(=O)CC2N1c1ccc(-c2nc3ccc(C)cc3s2)cc1 (stereo not given) | -6.16% [at 6 µM]
103 | O=c1c2c3c(sc2nc2n1CCCCC2)CCCC3 | 7.6% [at 12 µM]
104 | Cc1ccc2cc(NC(=O)c3cccc(F)c3)ccc2n1 | -11.1%
105 | O=C(Nc1ccc(NC(=O)c2ccco2)nc1)c1cccc(F)c1 | 3.89%
106 | O=C(CCc1ccccc1)Nc1ccc(NC(=O)c2ccco2)nc1 | 6.73%
107 | O=C(Cc1ccccc1)Nc1ccc(NC(=O)c2ccco2)nc1 | 4.68%
108 | CC(=O)Nc1ccc2c(c1)C(=Nc1cccc(C)c1)c1ccccc1-2 | -8.52%
109 | C/C(=N\OC(=O)Nc1ccc(Cl)cc1)c1ncc(C(F)(F)F)cc1N1CCOCC1 | -2.73%
110 | O=C(CSc1nnc(-c2ccccn2)o1)Nc1ccccc1F | -19.4%
111 | O=C(CSc1nnc(-c2cccnc2)o1)Nc1ccccc1F | -15.1%
112 | CCOc1nc(N2CCOCC2)nc(C)c1[N+](=O)[O-] | -9.28%
113 | Cc1ccc(NC(=O)c2ccc(F)cc2F)cc1 | -4.22%
114 | c1ccc(-c2nnc(-c3ccccn3)nn2)nc1 | -17.4%
115 | c1ccc(-c2ccc(-c3ccccn3)s2)nc1 | -9.96%
116 | Cc1ccc2oc(-c3cccc(NC(=O)c4ccccn4)c3)nc2c1 | -21.7% [at 12 µM]
117 | COc1cccc(-c2nnc(-c3ccc4ccccc4c3)o2)c1 | -4.7%
118 | COC(=O)c1ccc(-c2nc3ccc(C)cc3o2)cc1 | -4.62%
119 | COc1ccc(-c2nnc(-c3ccc(C)cc3)o2)cc1 | -7.01%
120 | COC(=O)CSc1nc2ccccc2c(=O)n1C | 12.1%
121 | COc1cc(CO)ccc1OCc1ccc(Cl)nc1 | -13.2% [at 12 µM]
122 | Clc1ccccc1OCc1nc(-c2ccccn2)no1 | -14.1%
123 | Cn1c(SCC(=O)c2ccccc2)nnc1-c1ccco1 | 0.181%
124 | Cc1cc(C(=O)COC(=O)c2cccc(S(=O)(=O)N(C)C)c2)c(C)n1CC1CCCO1 (stereo not given) | -5.36%
125 | CC(C)Oc1ccc(C(=O)OCC(=O)c2ccc[nH]2)cc1 | -11.4%
